LMP1 NFkB inh: Epstein-Barr LMP1 NF-kappaB reporter inhibition; LMP1-induced NF-kappaB luciferase reporter cells, luminescence; inhibition, % at 12.5 µM; actives 0.69% (n = 350,000); in the data active = inhibition above about 41%
TRPM1 prom inh: MITF TRPM1 promoter inhibition in SK-MEL-5 cells; SK-MEL-5 TRPM1 promoter luciferase, 24 h; inhibition, % at 12.5 µM; actives 0.83% (n = 330,000);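 active = mean inhibition across replicates of 60% or more, whatever share of single replicates reaches that level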
Shn3 inh set2: inhibitors of Schnurri-3 3'UTR reporter in osteoblasts | Clone20 osteoblast Shn3 3'UTR firefly luciferase, 24 h | inhibition, % at 12.5 µM | actives 0.52% (n = 360,000) | AID 588674;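 active = mean inhibition of at least 75% with every replicate also reaching 75%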
LGR2 inh: inhibitors of bursicon-induced Drosophila LGR2 receptor cAMP signaling. inhibition, % at 9.99 µM. HEK293 LGR2, CRE-luciferase, bursicon-stimulated, 4 h. actives 0.35% (n = 380,000);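 active = drop in luminescence signal, shown as inhibition above about 50% in the replicate tests, limit read from the data, passing the limit was not always enough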;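 note: agonist challenge used bursicon conditioned medium at about half maximal strength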
PAX8 reporter: PAX8 transcriptional activity inhibition; actives 1.2% (n = 360,000); inhibition, % at 12.6 µM; RMG-I TPO-luciferase reporter, SteadyGlo, 24 h; AID 652154;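 active = mean replicate inhibition at least 60% with every replicate also reaching 60%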;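 note: luciferase light reporting Pax8 driven TPO promoter activity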
EWS-Fli block: EWS/Fli transcriptional activity inhibition | A673 NR0B1-luciferase reporter, viability-normalised | inhibition, % at 12.6 µM | actives 0.67% (n = 350,000) | AID 651661;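 active = mean inhibition of at least 50% after viability correction, with every replicate also passing that limit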;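 note: firefly luciferase signal divided by Alamar Blue viability fluorescence both relative to DMSO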
Hits are given with their value. Rows were chosen to be rich in hits. Some 2.2% of all compounds tested hit in one or more screens of this group.

What do the screens show for `CC(=O)O[C@@H]1C[C@H]2C(C)(C)C(=O)C=C[C@]2(C)[C@H]2CC[C@@]3(C)[C@H](c4ccoc4)OC(=O)[C@H]4O[C@]43[C@@]21C`?
LMP1 NFkB inh: inactive; TRPM1 prom inh: inactive; Shn3 inh set2: inactive; LGR2 inh: inactive; PAX8 reporter: 75; EWS-Fli block: inactive

How did O=C(/C=C\Nc1ccccc1Br)c1ccc2c(c1)OCO2 do in these assays?
LMP1 NFkB inh: inactive; TRPM1 prom inh: inactive; Shn3 inh set2: inactive; LGR2 inh: 79; PAX8 reporter: inactive; EWS-Fli block: 75

What do the screens show for `COc1ccc(CN(C)C[C@@H]2Oc3c(NC(=O)C4CCCCC4)cccc3C(=O)N([C@H](C)CO)C[C@@H]2C)cc1`?
LGR2 inh: inactive; PAX8 reporter: inactive; EWS-Fli block: inactive

How did C[C@@H]1CN([C@H](C)CO)C(=O)c2cccc(NC(=O)c3nc4ccccc4s3)c2O[C@H]1CN(C)C(=O)NC1CCCCC1 do in these assays?
LGR2 inh: inactive; EWS-Fli block: inactive

What do the screens show for `O=C(COC(=O)c1ccc(Cl)c([N+](=O)[O-])c1)NC1CCCC1`?
LMP1 NFkB inh: inactive; TRPM1 prom inh: inactive; Shn3 inh set2: inactive; LGR2 inh: inactive; PAX8 reporter: inactive; EWS-Fli block: inactive

How did Cc1ccc(-c2csc3ncnc(SCC(=O)c4ccc5c(c4)OCCO5)c23)cc1 do in these assays?
LMP1 NFkB inh: inactive; TRPM1 prom inh: inactive; Shn3 inh set2: inactive

Results for C/C=C(/C)C(=O)O[C@@H]1c2c(ccc3ccc(=O)oc23)O[C@@H]1C(C)(C)OC(=O)/C(C)=C\C ?
LMP1 NFkB inh: inactive; TRPM1 prom inh: inactive; Shn3 inh set2: inactive; LGR2 inh: 58; PAX8 reporter: inactive; EWS-Fli block: inactive

How did COc1ccccc1C=CC(=O)C=Cc1ccccc1OC do in these assays?
LMP1 NFkB inh: 66; TRPM1 prom inh: 74; Shn3 inh set2: inactive; LGR2 inh: inactive; PAX8 reporter: inactive; EWS-Fli block: inactive

Results for Cn1c(=O)c(=O)n(C)c2cc([N+](=O)[O-])c([N+](=O)[O-])cc21 ?
LMP1 NFkB inh: inactive; TRPM1 prom inh: inactive; Shn3 inh set2: inactive; LGR2 inh: inactive; PAX8 reporter: inactive; EWS-Fli block: inactive

How did O=C(COc1ccc2ccccc2c1)NNC(=O)c1cnccn1 do in these assays?
LMP1 NFkB inh: inactive; TRPM1 prom inh: inactive; Shn3 inh set2: inactive; LGR2 inh: inactive; PAX8 reporter: inactive

Results for C=CCOc1cccc(C(=O)/C=C2/C(=O)Nc3ccccc32)c1 ?
LMP1 NFkB inh: inactive; TRPM1 prom inh: inactive; Shn3 inh set2: inactive; LGR2 inh: inactive; PAX8 reporter: inactive; EWS-Fli block: 54

Results for COc1cc(C2c3cc4c(cc3OC(NCCc3ccccc3)C2C)OCO4)cc(OC)c1OC (configuration not stated) ?
LMP1 NFkB inh: inactive; TRPM1 prom inh: inactive; Shn3 inh set2: inactive; LGR2 inh: inactive; PAX8 reporter: inactive; EWS-Fli block: 54

Results for COc1ccc(S(=O)(=O)Nc2ccc3c(c2)C(=O)N([C@H](C)CO)C[C@@H](C)[C@H](CN(C)C(=O)Nc2ccccc2)OCCCC[C@H](C)O3)cc1 ?
LGR2 inh: inactive

How did CCCC(=O)NC(c1cccs1)c1cc(Cl)c2cccnc2c1O (configuration not stated) do in these assays?
LMP1 NFkB inh: inactive; TRPM1 prom inh: inactive; Shn3 inh set2: inactive; LGR2 inh: inactive; PAX8 reporter: inactive; EWS-Fli block: inactive

Results for Nc1cc2c3ccccc3ccc2c2ccccc12 ?
LMP1 NFkB inh: inactive; TRPM1 prom inh: inactive; Shn3 inh set2: inactive; LGR2 inh: 86; PAX8 reporter: inactive; EWS-Fli block: inactive

How did CCOc1ccc(C(=O)c2cc([N+](=O)[O-])ccc2N2CCOCC2)cc1 do in these assays?
LMP1 NFkB inh: inactive; TRPM1 prom inh: inactive; Shn3 inh set2: inactive; LGR2 inh: inactive; PAX8 reporter: 91; EWS-Fli block: inactive

How did CO[C@H]1CN(C)C(=O)c2cc(NC(C)=O)ccc2OC[C@@H](C)N(CC2CCCCC2)C[C@H]1C do in these assays?
LGR2 inh: inactive; PAX8 reporter: inactive; EWS-Fli block: inactive

What do the screens show for `Cc1cccc(CSC(Nc2ccc(F)cc2)=C(C#N)C#N)c1`?
LMP1 NFkB inh: inactive; TRPM1 prom inh: inactive; Shn3 inh set2: inactive; LGR2 inh: inconclusive; PAX8 reporter: inactive

How did O=C(C[C@@H]1C=C[C@H](NC(=O)CC2CC2)[C@@H](CO)O1)NCc1ccccc1 do in these assays?
LGR2 inh: inactive; EWS-Fli block: inactive

Results for C[C@H](CO)N1C[C@H](C)[C@@H](CN(C)S(=O)(=O)c2ccc(F)cc2)Oc2cc(-c3cccc(F)c3)ccc2S1(=O)=O ?
LGR2 inh: inactive; EWS-Fli block: inactive

What do the screens show for `COc1cccc(-c2sc3ccc(OC)cc3c2-c2ccc(OCCN(C)C)cc2)c1`?
LMP1 NFkB inh: inactive; TRPM1 prom inh: inactive; Shn3 inh set2: inactive; LGR2 inh: inactive; PAX8 reporter: 68; EWS-Fli block: inactive

Compound activity from PubChem.
